Inconclusive results are not listed. The source made the active and inactive calls. Unless noted, calls follow the shape of the dose curve; as a rule, active = well fitted curve in the direction sought with a large enough effect in the repeat runs; inconclusive = weak or mixed curves; inactive = no such curve, though single readings can be large; an effect the other way counts as inactive or inconclusive.
What was measured:
[1] = qHTS assay to identify small molecule agonists of the estrogen receptor alpha (ER-alpha) signaling pathway in the presence of an antagonist - cell viability counter screen (AID 1259386);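 also: series mostly up to about 92 µM; cells exposed to compounds for 22 h at 37 °C before the viability read; nearly all actives have a fitted effect of over 30% in size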
Method in brief: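 The test measures whether compounds kill ER-alpha reporter cells (VM7Luc4E2) under antagonist co-treatment (ICI-182,780, 10.0nM). Fluorescence from CellTiter-Fluor is read after a 22hr exposure.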

[2] = target: Progesterone receptor (Homo sapiens) (UniProt P06401); experiment: qHTS assay to identify small molecule agonists of the progesterone receptor (PR) signaling pathway (AID 1346784; calls by dose curve; also: nearly all actives have a fitted effect of over 30% in size)
Method in brief: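 Fluorescence from LiveBLAzer B/G FRET substrate cleavage (2 hr, RT) reported PR activation in PR-UAS-bla HEK 293T cells treated 16 hr at 37C/5% CO2 with compounds; medium contained 2% charcoal-stripped FBS.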

[3] = target: Progesterone receptor (Homo sapiens) (UniProt P06401); experiment: qHTS assay to identify small molecule antagonists of the progesterone receptor (PR) signaling pathway (AID 1346795; active = well fitted inhibition curve with a large enough effect in the signal ratio in the repeat runs, not every such curve was filed as active; the % refers to the signal ratio; also: potency is read from the fitted curve at half-maximal effect)
Method in brief: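 Fluorescence intensity measured 2 hr after adding beta-lactamase FRET substrate to PR-UAS-bla HEK293T cells that had been co-treated 16 hr with compound and 1 nM R5020 (final concentration) in 2% charcoal-stripped FBS.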

[4] = qHTS assay to identify small molecule antagonists of the progesterone receptor (PR) signaling pathway - cell viability counter screen (AID 1346798); also: nearly all actives have a fitted effect of over 50% in size; also: potency is read from the fitted curve at half-maximal effect
Method in brief: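 CellTiter-Glo luminescence; PR-UAS-bla HEK293T, 3,000 cells/well; compound + R5020, 16 hr, 37C/5% CO2; 30 min RT before read.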

[5] = qHTS assay to identify small molecule agonists of the progesterone receptor (PR) signaling pathway - cell viability counter screen (AID 1346799; calls by dose curve; also: nearly all actives have a fitted effect of over 45% in size)
Method in brief: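 In parallel with the beta-lactamase readout, cytotoxicity toward PR-UAS-bla HEK293T cells was measured by CellTiter-Glo luminescence following 16 hr compound incubation in 2% charcoal-stripped FBS medium.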

[6] = qHTS assay to identify small molecule antagonists of the TGF-beta/Smad signaling pathway - cell viability counter screen (AID 1346824); also: nearly all actives have a fitted effect of over 50% in size
Method in brief: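 Cytotoxicity counter-screen run in the same wells as the beta-lactamase Smad reporter read: CellTiter-Glo luminescence after 30 min at room temperature. HEK 293T SBE-bla cells had 5 hr compound exposure at 37 C with TGF-beta1 (0.25 ng/mL stock).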

[7] = qHTS assay to identify small molecule agonists of the TGF-beta/Smad signaling pathway - cell viability counter screen (AID 1346829); also: top concentration of the series differs between compounds; nearly all actives have a fitted effect of over 45% in size
Method in brief: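 Here the cytotoxicity of library compounds is measured in SBE-bla HEK 293T cells treated for 5 hr, using CellTiter-Glo added to wells already read for the beta-lactamase reporter.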

[8] = qHTS assay to identify small molecule agonists of the TGF-beta/Smad signaling pathway (AID 1346859; active = well fitted activation curve with a large enough effect in the signal ratio in the repeat runs, not every such curve was filed as active; the % refers to the signal ratio; also: series mostly up to about 77 µM)
Method in brief: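 After overnight seeding, SBE-bla HEK 293T cells are dosed with compounds in DMSO and kept 5 hr at 37 C, 5% CO2. LiveBLAzer-type FRET substrate is then applied for 2 hr at room temperature.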

[9] = target: Thyrotropin-releasing hormone receptor (Homo sapiens) (UniProt P34981); experiment: qHTS assay to identify small molecule antagonists of the thyrotropin-releasing hormone receptor (TRHR) signaling pathway (AID 1346877; active = well fitted inhibition curve with a large enough effect in the repeat runs, not every such curve was filed as active; also: series mostly up to about 51 µM)
Method in brief: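 Overnight-plated (18 h, 37 °C) HEK293 cells expressing TRHR were dye-loaded 2 h, treated with compound, then stimulated with TRH at 1 nM final. Fluorescence intensity was captured every second for 3 min.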

[10] = target: Thyrotropin-releasing hormone receptor (Homo sapiens) (UniProt P34981); experiment: qHTS assay to identify small molecule agonists of the thyrotropin-releasing hormone receptor (TRHR) signaling pathway (AID 1346891; calls by dose curve;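 also: HEK293 cells expressing TRHR with calcium dye readout; series mostly up to about 58 µM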)
Method in brief: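 Compounds were tested as agonists at 15 concentrations, in triplicate, on TRHR-Hek293 cells; calcium-sensitive dye fluorescence was recorded for 3 min following addition.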

[11] = Human pregnane X receptor (PXR) small molecule agonists, qHTS cell viability counter screen (AID 1346977); also: nearly all actives have a fitted effect of over 50% in size
Method in brief: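 Viability counter screen: CellTiter-Fluor signal in PXR-Luc HepG2 cells, 24hr compound exposure, 37C, 5% CO2.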

[12] = Caspase-3/7 induction in HepG2 cells by small molecules, qHTS assay (AID 1346978); also: nearly all actives have a fitted effect of over 15% in size
Method in brief: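 Caspase-3/7 induction was measured by Caspase-Glo 3/7 luminescence (30 min, room temperature) after a 17 hr compound exposure of wild-type HepG2 cells seeded at 2,000 per well and pre-incubated 5 hr.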

[13] = Caspase-3/7 induction in CHO-K1 cells by small molecules, qHTS cell viability counter screen (AID 1346979); also: nearly all actives have a fitted effect of over 35% in size
Method in brief: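 Viability readout by fluorescence (CellTiter-Fluor) on wild-type CHO-K1 cells exposed for 16hr at 37C and 5% CO2 to compounds delivered in DMSO; reagent incubated 1hr before reading.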

[14] = Caspase-3/7 induction in CHO-K1 cells by small molecules, qHTS assay (AID 1346980); also: nearly all actives have a fitted effect of over 15% in size
Method in brief: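 Luminescent Caspase-Glo 3/7 read (30min, room temperature) quantified apoptosis induction. Cells were wild-type CHO-K1, treated with compound for 17hr at 37 C and 5% CO2.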

[15] = Caspase-3/7 induction in HepG2 cells by small molecules, qHTS cell viability counter screen (AID 1346981); also: series mostly up to about 92 µM; nearly all actives have a fitted effect of over 30% in size
Method in brief: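 Treatment of HepG2 cells with DMSO-delivered compounds ran 16 hr at 37 C following a 5-hr pre-incubation of 2,000 cells/well. CellTiter-Fluor fluorescence, read after 1 hr, served as the viability measure in a qHTS format.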

[16] = target: Nuclear receptor subfamily 1 group I member 2 (Homo sapiens) (UniProt O75469); experiment: Human pregnane X receptor (PXR) small molecule agonists, qHTS assay (AID 1346982); also: nearly all actives have a fitted effect of over 35% in size; also: potency is read from the fitted curve at half-maximal effect
Method in brief: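 Stable HepG2 line reporting PXR-mediated CYP3A4 expression via luciferase. Treatment: 24 hr with compounds in DMSO at 37 C. Detection: ONE-Glo luminescence.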

[17] = target: Acetylcholinesterase (Homo sapiens) (UniProt P22303); experiment: Acetylcholinesterase (AChE) small molecule antagonists: colormetric cell-based qHTS assay (AID 1347395; calls by dose curve; also: nearly all actives have a fitted effect of over 30% in size)
Method in brief: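 Homogeneous whole-cell format. SH-SY5Y cells seeded overnight, dosed with compound (30 min, 37 C, 5% CO2), then given DTNB/acetylthiocholine cocktail for 90 min at 37 C; colorimetric signal.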

[18] = target: Acetylcholinesterase (Homo sapiens) (UniProt P22303); experiment: Acetylcholinesterase (AChE) small molecule antagonists: enzyme-based qHTS assay (AID 1347397; calls by dose curve; also: nearly all actives have a fitted effect of over 55% in size); details: Potency: AChE enzyme activity inhibition
Method in brief: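 Colorimetric DTNB readout of acetylthiocholine hydrolysis, 10 min at room temperature, after 30 min room-temperature exposure of 50 mU/mL recombinant human enzyme to compound; DMSO vehicle control.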

Measured: Potency

Sequence of Nuclear receptor subfamily 1 group I member 2 (Homo sapiens) (O75469 whole entry, looked up): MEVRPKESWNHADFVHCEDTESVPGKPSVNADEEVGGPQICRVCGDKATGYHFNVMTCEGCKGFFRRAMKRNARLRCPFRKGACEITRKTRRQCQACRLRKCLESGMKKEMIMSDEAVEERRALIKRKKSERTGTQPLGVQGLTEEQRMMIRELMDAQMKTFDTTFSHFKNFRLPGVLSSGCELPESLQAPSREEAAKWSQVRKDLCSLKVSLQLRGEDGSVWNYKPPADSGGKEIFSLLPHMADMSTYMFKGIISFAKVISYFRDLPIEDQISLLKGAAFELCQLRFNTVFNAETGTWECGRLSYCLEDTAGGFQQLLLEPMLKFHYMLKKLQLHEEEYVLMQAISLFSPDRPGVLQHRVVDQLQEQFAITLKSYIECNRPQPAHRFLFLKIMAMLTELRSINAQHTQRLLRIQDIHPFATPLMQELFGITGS
Sequence of Progesterone receptor (Homo sapiens) (P06401 whole entry, looked up): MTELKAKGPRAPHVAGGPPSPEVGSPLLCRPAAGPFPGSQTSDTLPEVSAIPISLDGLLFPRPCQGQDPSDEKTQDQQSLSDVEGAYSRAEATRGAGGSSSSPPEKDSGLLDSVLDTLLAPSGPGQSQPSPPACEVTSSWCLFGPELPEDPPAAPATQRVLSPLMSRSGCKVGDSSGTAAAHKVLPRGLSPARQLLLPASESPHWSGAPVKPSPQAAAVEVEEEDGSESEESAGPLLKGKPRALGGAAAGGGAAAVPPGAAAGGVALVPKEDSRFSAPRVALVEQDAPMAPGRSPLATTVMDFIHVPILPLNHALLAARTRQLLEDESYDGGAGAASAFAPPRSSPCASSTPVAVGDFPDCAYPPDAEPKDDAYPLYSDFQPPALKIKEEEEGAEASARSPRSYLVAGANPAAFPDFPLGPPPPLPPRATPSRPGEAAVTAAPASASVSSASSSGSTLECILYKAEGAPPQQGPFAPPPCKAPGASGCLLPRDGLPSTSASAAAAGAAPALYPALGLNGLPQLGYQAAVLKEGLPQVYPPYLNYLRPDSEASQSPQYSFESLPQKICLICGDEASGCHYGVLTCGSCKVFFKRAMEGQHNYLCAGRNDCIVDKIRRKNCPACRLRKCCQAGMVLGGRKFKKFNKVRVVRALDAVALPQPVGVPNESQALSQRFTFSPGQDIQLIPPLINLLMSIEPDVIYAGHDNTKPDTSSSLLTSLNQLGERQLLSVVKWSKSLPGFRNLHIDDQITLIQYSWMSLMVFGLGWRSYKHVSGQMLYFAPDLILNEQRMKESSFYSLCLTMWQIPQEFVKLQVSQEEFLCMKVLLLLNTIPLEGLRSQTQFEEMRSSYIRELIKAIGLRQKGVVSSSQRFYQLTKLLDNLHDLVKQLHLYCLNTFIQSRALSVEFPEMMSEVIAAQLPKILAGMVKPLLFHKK
Sequence of Acetylcholinesterase (Homo sapiens) (P22303 whole entry, looked up): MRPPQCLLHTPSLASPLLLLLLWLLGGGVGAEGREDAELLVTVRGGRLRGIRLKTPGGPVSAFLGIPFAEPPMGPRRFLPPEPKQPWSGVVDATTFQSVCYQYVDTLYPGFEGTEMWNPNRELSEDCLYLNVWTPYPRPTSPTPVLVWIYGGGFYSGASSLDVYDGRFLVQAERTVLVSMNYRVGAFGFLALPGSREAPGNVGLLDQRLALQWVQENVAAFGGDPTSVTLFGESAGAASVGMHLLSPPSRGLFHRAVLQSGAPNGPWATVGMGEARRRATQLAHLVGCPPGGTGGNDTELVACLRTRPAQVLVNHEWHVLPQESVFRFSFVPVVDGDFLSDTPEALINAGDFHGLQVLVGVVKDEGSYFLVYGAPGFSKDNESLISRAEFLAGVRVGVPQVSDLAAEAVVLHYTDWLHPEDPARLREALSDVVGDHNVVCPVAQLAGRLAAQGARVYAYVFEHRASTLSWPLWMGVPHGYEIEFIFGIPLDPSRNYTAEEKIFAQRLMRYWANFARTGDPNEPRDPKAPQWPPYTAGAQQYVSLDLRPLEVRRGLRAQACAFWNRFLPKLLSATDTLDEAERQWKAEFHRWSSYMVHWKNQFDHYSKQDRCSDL
Sequence of Thyrotropin-releasing hormone receptor (Homo sapiens) (P34981 whole entry, looked up): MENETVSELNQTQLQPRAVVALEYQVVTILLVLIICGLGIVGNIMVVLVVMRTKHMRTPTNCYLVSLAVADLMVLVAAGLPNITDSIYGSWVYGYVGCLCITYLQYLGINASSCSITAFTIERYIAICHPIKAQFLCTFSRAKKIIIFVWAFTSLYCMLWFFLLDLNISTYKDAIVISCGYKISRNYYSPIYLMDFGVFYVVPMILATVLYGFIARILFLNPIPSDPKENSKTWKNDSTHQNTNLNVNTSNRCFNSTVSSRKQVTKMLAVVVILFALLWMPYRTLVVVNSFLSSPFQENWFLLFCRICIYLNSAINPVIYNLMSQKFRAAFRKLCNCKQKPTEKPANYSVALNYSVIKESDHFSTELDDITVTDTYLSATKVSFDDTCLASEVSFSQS

CC(=O)C(C)(C)C
inactive: [1] | [2] | [3] | [4] | [5] | [6] | [7] | [8] | [9] | [10] | [11] | [12] | [13] | [14] | [15] | [16] | [17] | [18]

c1ccc(C2CC2)c(OCC2=NCCN2)c1
inactive: [1] | [2] | [3] | [4] | [5] | [6] | [7] | [8] | [10] | [11] | [12] | [13] | [14] | [15] | [16] | [18]

COc1cc(Cl)c(OC)cc1Cl
inactive: [1] | [2] | [3] | [4] | [5] | [6] | [7] | [8] | [9] | [10] | [11] | [12] | [13] | [14] | [15] | [16] | [17] | [18]

NC(=O)CI
inactive: [1] | [2] | [3] | [4] | [5] | [6] | [7] | [8] | [9] | [10] | [11] | [12] | [13] | [14] | [15] | [17] | [18]
active: [16] 69.1 µM

[O-][Cl+]O
inactive: [1] | [2] | [3] | [4] | [5] | [6] | [7] | [8] | [9] | [10] | [12] | [13] | [14] | [15] | [16] | [17] | [18]

CC(=O)CCC(C)=O
inactive: [1] | [2] | [3] | [4] | [5] | [6] | [7] | [8] | [9] | [10] | [11] | [12] | [13] | [14] | [15] | [16] | [17] | [18]

c1ccoc1
inactive: [1] | [2] | [3] | [4] | [5] | [6] | [7] | [8] | [9] | [10] | [11] | [12] | [13] | [14] | [15] | [16] | [17] | [18]

O=C(NC(=O)c1c(F)cccc1F)Nc1ccc(OC(F)(F)C(F)OC(F)(F)F)c(Cl)c1 (stereo unspecified)
inactive: [1] | [2] | [3] | [4] | [5] | [6] | [7] | [8] | [9] | [10] | [11] | [12] | [13] | [14] | [15] | [16] | [17] | [18]

CC(Cl)Cl
inactive: [1] | [2] | [3] | [4] | [5] | [6] | [7] | [8] | [9] | [10] | [11] | [12] | [13] | [14] | [15] | [16] | [17] | [18]

Cc1cc(=O)[nH]o1
inactive: [1] | [2] | [3] | [4] | [5] | [6] | [7] | [8] | [9] | [10] | [11] | [12] | [13] | [14] | [15] | [16] | [17] | [18]

Brc1ccccc1
inactive: [1] | [2] | [3] | [4] | [5] | [6] | [7] | [8] | [9] | [10] | [11] | [12] | [13] | [14] | [15] | [16] | [17] | [18]

CCCCCC[N+](=O)[O-]
inactive: [1] | [2] | [3] | [4] | [5] | [6] | [7] | [8] | [9] | [10] | [11] | [12] | [13] | [14] | [15]

Cn1cc[n+](C)c1 (tested in a mixture with another compound)
inactive: [1] | [2] | [3] | [4] | [5] | [6] | [7] | [8] | [9] | [10] | [11] | [12] | [13] | [14] | [15] | [16] | [17] | [18]

CC1Sc2c(C(=O)O)c(=O)c3cc(F)c(N4CCNCC4)cc3n21 (stereo unspecified)
inactive: [1] | [2] | [3] | [4] | [5] | [6] | [7] | [8] | [9] | [10] | [11] | [12] | [13] | [14] | [15] | [16] | [17] | [18]

O=C1C(Cl)C(CCl)CN1c1cccc(C(F)(F)F)c1 (stereo unspecified)
active: [3] 30.6 µM | [4] 0.864 µM | [16] 24.3 µM
inactive: [1] | [2] | [5] | [6] | [7] | [8] | [9] | [10] | [11] | [12] | [13] | [14] | [15] | [17] | [18]

C=C(C#N)CCC#N
inactive: [1] | [2] | [3] | [4] | [5] | [6] | [7] | [8] | [10] | [11] | [12] | [13] | [14] | [15] | [16] | [17] | [18]
